# Compound activity from PubChem.
# AmpC no deterg – qHTS Inhibitors of AmpC Beta-Lactamase (assay without detergent) | Potency, µM (titrated, usually from 57.1 µM), inactives show at the top dose activity change, negative = inhibition, usual class: inhibitors | actives 0.52% (n = 330,000) | AID 485341, 2010 | AmpC nitrocefin hydrolysis, absorbance 480 nm, 0.0001% Triton | P00811;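 note: potency is the fitted concentration of half-maximal effect; plate controls were no compound for no effect and no enzyme for full effect; nearly all actives have a fitted effect of over 20% in size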
# Target sequence (P00811 whole entry, looked up): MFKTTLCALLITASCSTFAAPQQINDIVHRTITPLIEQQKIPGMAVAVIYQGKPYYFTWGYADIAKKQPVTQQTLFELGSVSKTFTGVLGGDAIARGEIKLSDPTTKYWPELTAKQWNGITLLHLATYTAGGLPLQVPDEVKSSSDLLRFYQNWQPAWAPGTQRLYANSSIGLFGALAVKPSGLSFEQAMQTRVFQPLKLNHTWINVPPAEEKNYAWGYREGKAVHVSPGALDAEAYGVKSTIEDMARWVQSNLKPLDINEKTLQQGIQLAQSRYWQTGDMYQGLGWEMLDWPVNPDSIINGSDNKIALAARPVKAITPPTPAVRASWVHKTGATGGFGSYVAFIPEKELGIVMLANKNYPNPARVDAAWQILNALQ
#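 20 mM phosphate pH 7.0 + 0.01% (detergent screen) or 0.0001% Triton X-100; 5.3 nM AmpC reagent; cpd preinc 15 min RT; nitrocefin (800 uM stock) to start; A480 q20 s × 4 min; Activity was normalised to no-enzyme and no-compound control wells.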
# HCV inhibitor – qHTS Assay for Inhibitors of Hepatitis C Virus (HCV). Huh7.5.1 HCVcc-Cre infection, luciferase reporter, 44 h. Potency, µM (titrated, usually from 41.8 µM), without a hit: at the top dose activity change, negative = inhibition, hits mostly inhibitors. actives 3.4% (n = 340,000); note: potency is the fitted concentration of half-maximal effect; % is set by controls: 0 for no effect and ±100 for the full control effect
#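 Whole-lifecycle infectious HCVcc-Cre system; cells 1,000/well, compound then virus (~0.5 moi) added 4 h after plating, 44 h culture. Luciferase read 15 sec following 15 min substrate incubation, room temp.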
# AmpC inh detg – qHTS Inhibitors of AmpC Beta-Lactamase (assay with detergent); P00811; actives 0.041% (n = 370,000); Potency, µM (highest dose often 114 µM), for inactives: top-dose activity change, negative = inhibition, actives largely listed as inhibitors; AmpC hydrolysis of nitrocefin, absorbance 480 nm, 0.01% Triton;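 note: potency is the fitted concentration of half-maximal effect; 0% = no-compound wells and -100% = no-enzyme wells; nearly all actives have a fitted effect of over 25% in size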
#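 20 mM phosphate pH 7.0 + 0.01% (detergent screen) or 0.0001% Triton X-100; 5.3 nM AmpC reagent; cpd preinc 15 min RT; nitrocefin (800 uM stock) to start; A480 q20 s × 4 min; Activity was normalised to no-enzyme and no-compound control wells.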
# HCMV inh – qHTS Assay for inhibitors of the human cytomegalovirus (HCMV); HFF cells, HCMV-luciferase reporter, 72 h; stronger effect = lower value; activity change, negative = inhibition, % at 57.5 µM; actives 4.5% (n = 410,000); AID 1259415, 2018; in the data active = activity change below about -60%; inconclusive = no clear call, values can overlap the other calls; inactive = above about -39%; note: % is set by controls: 0 for no effect and ±100 for the full control effect
#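 Compounds were evaluated in HFFs infected with an HCMV luciferase reporter virus (MOI 1 PFU/cell). Luciferase in lysates collected 72 h post infection served as the replication measure.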
# FMDV inh – High Throughput Screening for Foot and Mouth Disease Virus Antivirals | FMDV antiviral cell-based qHTS | Potency, µM (doses to about 57.9 µM), for inactives: top-dose activity change, negative = inhibition, hits mostly inhibitors | actives 1.2% (n = 410,000); calls by dose curve; tested in HEK293T cells; note: read-out not given here; potency is the fitted concentration of half-maximal effect; % is set by controls: 0 for no effect and ±100 for the full control effect; nearly all actives have a fitted effect of over 45% in size
# HCV inh confirm – qHTS Assay for Inhibitors of Hepatitis C Virus (HCV): Confirmation Assay for Cherry-picked Compounds; AID 720575, 2013; Potency, µM (series often up to 41.8 µM), for the others: at the highest dose activity, negative = inhibition, hits mostly inhibitors; HCVcc-Cre infectious virus cell assay, luciferase, inhibition; shares compounds with HCV inhibitor; actives 78% (n = 640); note: potency is the fitted concentration of half-maximal effect; nearly all actives have a fitted effect of over 80% in size
# HCV host tox – qHTS Assay for Inhibitors of Hepatitis C Virus (HCV): Cytotoxicity Counterscreen for Cherry-picked Compounds; actives 22% (n = 640); HCV host cell line cytotoxicity counterscreen; shares compounds with HCV inhibitor; Potency, µM (series often up to 41.8 µM), without a hit: top-dose activity change, negative = cytotoxicity, most hits filed as inhibitors;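 note: potency is the fitted concentration of half-maximal effect; 44 h compound exposure; % is set by controls: 0 for no effect and ±100 for the full control effect; nearly all actives have a fitted effect of over 55% in size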
# The depositor's hits bear a star; ? = inconclusive; . = no result given. Only some compounds are listed: those with a hit (about 7.3% of all), similar ones and a draw of the others. Unless noted, calls come from the whole dose curve; as a rule, active = well fitted curve in the direction sought with a large enough effect; inconclusive = small, poorly fitted or top-dose-only effect, or another doubt; inactive = no such curve, though single readings can be large; an effect the other way counts as inactive or inconclusive.
SMILES,AmpC no deterg,HCV inhibitor,AmpC inh detg,HCMV inh,FMDV inh,HCV inh confirm,HCV host tox
COc1ccc(-c2cn3c(C)c(C(=O)N4CCN(c5ccc(F)cc5)CC4)sc3n2)cc1,-3.8%,-7.2%,2.7%,36.5,5.9%,.,.
Cc1cc(C)cc(-n2ccn3cnnc3c2=O)c1,.,.,-0.2%,1.2,1.3%,.,.
CC(=O)Nc1ccccc1-c1nc(CNC(=O)c2cc(C)ccc2C)c(C)o1,.,.,.,.,-7.9%,.,.
Cn1c(=O)c2c(nc(SCC(=O)NCc3ccc4c(c3)OCO4)n2Cc2ccccc2)n(C)c1=O,-3.0%,2.3%,?,-17.7,0.0%,?,13.0%
COC(=O)c1c(NC(=O)c2ccn(C)n2)sc2c1CCC2,-3.1%,2.82µM*,1.2%,11.3,33.3%,0.887µM*,16.5%
O=C(Nc1cccc(C(F)(F)F)c1)Nc1nnc([C@@H]2C[C@H](O)[C@@H](CO)O2)s1,.,.,.,?,-20.4%,.,.
O=C(NCc1ccncc1)C(=O)NCC1OCCN1S(=O)(=O)c1ccc(F)cc1 (stereo not given),-5.4%,-5.2%,-9.0%,-4.8,37.7%,.,.
CN1CCN(C(=O)CCN2C(=O)/C(=C/c3cccc(Br)c3)SC2=S)CC1,43.2%,?,-2.0%,-16.7,-13.7%,.,.
CCC(=O)N1CCc2cc(Br)cc(S(=O)(=O)CCC(=O)NCc3cccc(OC)c3)c21,.,.,-0.3%,1.0,-4.3%,.,.
COc1ccccc1N(C)S(=O)(=O)c1ccc(C(=O)NCC(C)C)cc1,-11.1%,-23.5%,-1.6%,20.9,-5.4%,.,.
Cc1cc(Cl)ccc1OCC(=O)Nc1ccccc1CO,-5.8%,3.16µM*,?,-20.3,16.7%,7.91µM*,-11.2%
Cn1c(=O)c2c(nc(SCC(=O)NCc3ccc4c(c3)OCO4)n2Cc2ccc(F)cc2)n(C)c1=O,-17.2%,?,-1.7%,-35.6,-22.9%,14.1µM*,25.8%
Cc1cc(C)c2cc(C#N)c(N3CCCN(S(=O)(=O)c4ccccc4)CC3)nc2c1,.,-1.2%,.,.,.,.,.
O=C(CSC1=Nc2ccccc2N=C(c2ccc(F)cc2)C1)NCc1ccccc1Cl,.,.,19.5%,-32.1,?,.,.
Cc1ccc(S(=O)(=O)N2CCC(=O)N(CCOCc3ccc(C(F)(F)F)cc3)CC2)cc1,281.1%,?,?,?,?,2.23µM*,?
COc1ccc(NC(=O)c2cccc(N3C(=O)C4C5C=CC(C6CC56)C4C3=O)c2)c(OC)c1 (stereo not given),29.2%,-28.7%,1.3%,-18.1,-29.9%,.,.
C=C(CN(C)C)C(=O)c1cc(C)ccc1C,.,?,.,-98.9*,?,8.87µM*,7.91µM*
CN(C(=O)CSc1ncnc2sc3c(c12)CCC3)C1CCS(=O)(=O)C1 (stereo not given),-18.0%,-24.3%,-0.6%,-6.8,-23.6%,.,.
Fc1ccc(C(c2nnnn2Cc2cccs2)N2CCN(C3CCCC3)CC2)cc1 (stereo not given),8.3%,?,-14.3%,-8.9,?,-12.4%,-17.1%
O=C(/C=C/c1ccccc1)Nc1cccc(C(=O)NCCCCc2ccccc2)c1,.,2.51µM*,.,27.1,-13.9%,11.2µM*,7.6%
CCOc1ccccc1-c1noc(CCCC(=O)NC2CCCCC2)n1,32.7%,?,-5.6%,12.9,0.4%,.,.
COC(=O)C1=C(C)NC(=O)NC1c1ccc(-c2ccccc2Cl)o1 (stereo not given),-24.7%,?,-10.3%,-21.8,?,22.3µM*,1.5%
COc1ccc(NC(=O)c2cc(-c3cc(C)cc(C)c3O)n[nH]2)cc1Cl,11.2µM*,8.91µM*,-0.5%,-39.6,?,14.1µM*,?
COc1nn(-c2ccccc2)c(=O)c(Cl)c1Cl,-6.0%,3.98µM*,?,-102.2*,14.1µM*,8.87µM*,7.91µM*
C=C(C(=O)O)C(CCCCCC)C(=O)O (stereo not given),-16.0%,0.631µM*,0.9%,-7.9,-14.1%,-16.4%,-10.7%
SMILES,AmpC no deterg,HCV inhibitor,AmpC inh detg,HCMV inh,FMDV inh,HCV inh confirm,HCV host tox
Cc1[nH]n(-c2nc(-c3ccc(Cl)cc3)cs2)c(=O)c1N=Nc1ccc(O)cc1,-29.5%,1.78µM*,-7.1%,-33.8,7.94µM*,14.1µM*,-98.7%
CC(=O)Nc1ccc(NC(=O)c2cc(-c3ccc4c(c3)OCCO4)on2)cc1,.,.,1.2%,84.4,1.1%,.,.
Cc1c(NC(=O)c2cc3c(s2)-c2ccccc2OC3)cccc1[N+](=O)[O-],-33.0%,?,0.6%,?,28.2µM*,6.28µM*,-3.9%
Cc1nc2nc(C)n(CCN3CCOCC3)c(=O)c2c(-c2cccc([N+](=O)[O-])c2)c1C(=O)CCCCCCCCCCN1CCC(c2ccccc2)(c2ccccc2)CC1,.,?,.,-77.8*,25.1µM*,14.1µM*,?
CSc1nc2nc(C)cc(-c3ccccc3)n2n1,-12.1%,7.94µM*,-13.6%,-25.8,-22.0%,?,15.1%
CN(C)S(=O)(=O)c1ccc(N2CCCC2)c(C(=O)Nc2nc3ccc(F)cc3s2)c1,-27.4%,7.94µM*,-5.9%,13.7,34.7%,?,-12.8%
COc1ccc(C=C(C(C)=O)C(=O)c2ccccc2)cc1,.,.,.,-21.0,?,.,.
COc1ccc(C(=O)C2CCCN(Cc3cccn3-c3nccs3)C2)cc1OC (stereo not given),-0.6%,?,-1.3%,-19.4,?,.,.
CCOc1ccc(-c2nc(CSCC(=O)NC3CC3)c(C)o2)cc1,15.0%,-25.7%,-5.5%,?,18.8%,.,.
Cc1cccc(OCC(=O)NCc2ccc(F)cc2)c1,-6.6%,10.4%,?,8.5,4.0%,.,.
Cc1ccccc1OCC(=O)Nc1ccccc1C(=O)OCc1cc(=O)n2ccsc2n1,.,.,1.9%,45.6,12.2%,.,.
NC[C@@H]1O[C@H](c2ccccc2)Cc2c1ccc(O)c2O,.,.,.,.,-15.0%,.,.
COc1ccc(NC(=O)/C(Cl)=C(/Cl)S(=O)Cc2ccccc2)cn1 (stereo not given),-7.4%,0.794µM*,-5.6%,-100.4*,6.31µM*,6.28µM*,6.28µM*
COc1cc(/C=N/n2nnnc2Nc2ccccc2)cc(OC)c1OC,-10.4%,?,?,.,-16.0%,?,12.1%
